Holding throughout (assay): NCI-60 one-dose screen, 48 h (100 = growth as untreated, 0 = no growth, -100 = all killed)
Assay [1] relates to NCI-H23 lung. The settings on record: 10 µM unless noted.
Assay [2] has as its system NCI-H226 lung. The settings on record: 10 µM unless noted.
The test system of assay [3] is NCI-H322M lung. The settings on record: 10 µM unless noted.
Assay [4] has as its system HOP-62 NSCLC. Conditions: 10 µM unless noted.
For assay [5], the system named is HOP-92 NSCLC. The settings on record: 10 µM.
Assay [6] has as its system NCI-H522 lung. Conditions: 10 µM.
Assay [7] deals with A549/ATCC NSCLC. The settings on record: 10 µM unless noted.
Assay [8] relates to 786-0 renal. The settings on record: 10 µM unless noted.
For assay [9], the system named is COLO 205 colon. Conditions: 10 µM unless noted.
In assay [10] the test system is NCI-H460 lung. The settings on record: 10 µM unless noted.

SMILES strings stand for the structures. About 83,000 compounds went through this panel and 20% of them were active in at least one assay; those are over-represented in the sample as a whole.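 In brief: 96-well plates, 48 h treatment, single concentration, percent growth endpoint.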 Unmarked numbers belong to inactive results. Calls of active or inactive are those of the source. The calls were made as follows: active = growth percent below 10; inactive = the rest.

As for `Cc1nc2ccccc2c(=O)n1-c1cccc(OCc2cn(-c3cccc(O)c3)nn2)c1`, the growth is 95.1% in assay [1]; 105% in assay [2]; 101% in assay [3]; 93.4% in assay [4]; 81.6% in assay [5]; 72.1% in assay [6]. Moreover, the growth in [7] was 95.3%; in assay [8], 107%; in [9], 122%.
Consider `N#CC1=C(N2CCOCC2)NC2c3ccccc3Sc3ccccc3N2C1=N` (stereo not drawn), for which the growth in assay [1] is 99%; in assay [2], 94.5%; in assay [3], 117%; in assay [4], 78.3%; in assay [5], 84.5%; in assay [6], 83.6%. Also, the values for the growth in assay [7], in assay [8] and in assay [9] were 103%, 104% and 96.8%, respectively.
Turning to `N#CCCCCCCCCCCC#N`, the growth in assay [1] is 93.8%; in assay [2] it was 111%; in assay [3] it was 114%; in assay [4], 104%; in [6], 86%; in assay [7] it was 93.3%. Further, the growth in [8] is 99.9%; in assay [9], 111%.
As for `CCC(C)(C)c1ccc(OCCCCCCN2CCN(c3ccc(C)c(Cl)c3)CC2)cc1`, the growth was 62.3% in [1]; 73.7% in assay [2]; 88.3% in [3]; 98.3% in assay [4]; 82.6% in assay [5]; 84.6% in assay [6]. The growth is 97% in assay [7], 95.7% in assay [8] and 91.4% in assay [9].
For the molecule `COc1ccccc1CNCCCN1C(=O)c2ccc3c4c(ccc(c24)C1=O)C(=O)N(CCCNCc1ccccc1OC)C3=O`, the growth is -72.8% (active) in [1]; -64.7% (active) in assay [2]; -46.6% (active) in assay [3]; -35.9% (active) in assay [4]; -19.5% (active) in assay [5]; -90% (active) in assay [6]. The growth in [7] is -86.5% (active); in assay [8] it was -50% (active); in assay [9], -6.12% (active).
For the molecule `COc1ccc(Oc2[nH]n(C3=Nc4ccccc4Sc4ccccc43)c(=O)c2C#N)cc1`, the growth in assay [1] is 95.7%; in assay [2], 100%; in assay [3], 125%; in [4], 92.1%; in assay [5] it was 74.2%; in [6], 74.9%. The growth is 98.4% in assay [7], 104% in assay [8] and 111% in [9].
For the molecule `O=C(/C=C\c1ccc(NCc2ccc(C(=O)O)cc2)cc1)CCl`, the growth in assay [1] was 94.3%; in assay [2] it was 111%; in assay [3], 97%; in [4], 75.1%; in assay [5], 99.7%; in assay [6] it was -78.1% (active). Moreover, the growth in assay [7] is 100%; in assay [8], 90.4%; in [9] it was 78.6%.
`CC(=O)CCS(=O)c1ccccc1` (stereo not drawn): the growth in assay [1] was 98.1%; in assay [2], 107%; in assay [3], 93.7%; in assay [4] it was 105%; in [5], 92.8%; in assay [6] it was 82.7%. The growth in assay [7] was 96.1%; in assay [8] it was 105%; in assay [9], 124%.
On to `C=C1CCC2C3(C)COC(c4ccccc4)OC3CCC2(C)C1C/C=C1/C(=O)OCC1O` (stereo not drawn), for which the growth was 87.2% in assay [1]; 92.2% in [2]; 87.3% in [3]; 117% in [4]; 55.4% in [6]; 91% in [8].
`CCCNC(=O)Oc1ccc(/C(=C(/C)Cc2ccc(OC)cc2)c2ccc(OCCN3CCCC3)cc2)cc1`: the growth in assay [1] is 84.1%; in assay [2], 90.7%; in [3], 86.5%; in [4], 76.8%; in assay [5], 52.1%; in assay [6], 71.8%. In addition, the growth in assay [7] was 71.8%; in assay [8], 70.7%; in assay [9] it was 10.1%.
Turning to `O=C(NC1CCN(Cc2ccccc2)CC1)c1cc(-c2cccnc2)nc2ccc(Cl)cc12`, the growth in assay [1] was 67.9%; in assay [2] it was 84%; in [3], 91.6%; in assay [4], 101%; in assay [5], 56.5%; in assay [6], 90.4%. In addition, the growth is 56.3% in assay [7], 78.7% in assay [8] and -37.3% (active) in assay [9].
As for `CC([C@H]1CC=C2C3CCC4=C[C@@H](N(C)C)CC[C@]4(C)C3CC[C@@]21C)N(C)C` (stereo partly drawn), the growth in [1] is 51.9%; in assay [2], 47.9%; in assay [3], 83.3%; in assay [4] it was -19.4% (active); in assay [5], 70.2%; in [6] it was 98.2%. Also, the growth in assay [7] is 72%; in assay [8] it was -5.65% (active); in [9], -65.1% (active).
Take `CCOC(=O)CNS(=O)(=O)CC(=O)c1ccccc1`: the growth in assay [1] is 101%; in assay [2] it was 101%; in [3] it was 87.9%; in assay [4], 83.8%; in [6], 89.8%; in [7], 116%. For the same molecule, the growth in assay [8] is 97.5%; in assay [9] it was 130%.
With `Oc1ccc(N=Nc2ccc(N=Nc3ccccc3)cc2)cc1`, the growth in assay [1] is 59.9%; in assay [2], 57%; in assay [3], 49.7%; in assay [4] it was 59.3%; in [5], 79.8%; in [6], -15.1% (active). For the same molecule, the growth is 9.84% (active) in assay [7], 38.3% in assay [8] and 84.8% in assay [9].
Take `CCCCCCCCCc1cc[n+](CC(=O)c2ccc([N+](=O)[O-])cc2)cc1`: the growth in assay [1] was 14.2%; in [2], 31.8%; in assay [3], 71.6%; in assay [4] it was 27.2%; in assay [5], -45.2% (active); in assay [6], -12.9% (active). For the same molecule, the growth in assay [7] is -23.7% (active); in assay [8] it was 31.9%; in assay [9] it was -76.9% (active).
`CCN(CC)c1ccc2nc3ccc(N=Nc4ccc(O)cc4)cc3[n+](-c3ccccc3)c2c1`: the growth in assay [1] was 63.9%; in assay [2], 98.1%; in assay [3], 95.8%; in assay [4], 52.5%; in assay [5], 88.4%; in assay [6], 37.2%. Also, the figures for the growth in assay [7], in [8] and in assay [9] were 35.9%, 88.5% and -6.39% (active), respectively.
Take `COc1ccc(/C(=C(\c2ccccc2)[N+](=O)[O-])c2ccc(OCCN3CCCC3)cc2)cc1`: the growth is 74.9% in assay [1]; 72.8% in assay [2]; 87.2% in assay [3]; 94.1% in assay [4]; 59.5% in assay [5]; 83.7% in assay [6]. For the same molecule, the results for the growth in assay [7], in assay [8] and in assay [9] were 78.4%, 15.2% and 8.89% (active), respectively.
Take `O=C(C(=O)N1CCOCC1)c1ccc(O[C@H]2O[C@H](CO)[C@@H](O)[C@H](O)[C@@H]2O)cc1`: the growth is 99.9% in [1]; 95.8% in assay [2]; 91.7% in [3]; 111% in assay [4]; 102% in assay [5]; 93.9% in assay [6]. Further, the growth was 106% in [7], 97.1% in assay [8] and 119% in assay [9].
Turning to `Oc1ccc2ccccc2c1/C=N\Nc1ccccn1`, the growth was 0% (active) in [1]; 9.04% (active) in assay [2]; -12.6% (active) in assay [3]; -8.47% (active) in assay [4]; -15.1% (active) in assay [5]; 6.74% (active) in assay [6]. Also, the results for the growth in assay [7], in assay [8] and in assay [9] were 8.68% (active), -29.3% (active) and 91%, respectively.
For `Cc1c([C@H](C(Cl)Cl)[C@H](O)[C@H]2C[C@H](C)C(=O)O2)ccc2c1C(=O)[C@H]1[C@H]2C[C@@H](Br)[C@@]23O[C@@H](CO[C@H]2O)CC13C` (stereo partly drawn), the growth in assay [1] is 20.3%; in assay [2], 42.9%; in [3] it was 33.1%; in assay [4], 49.8%; in assay [5], 69.2%; in assay [7], -1.06% (active). Also, the growth in [8] is 40.1%.
With `CCCCCCN(CCCCCC)CCC(=O)Nc1ccc(S(=O)(=O)c2ccc(NC(=O)CCN(CCCCCC)CCCCCC)cc2)cc1`, the growth in [1] was 84.3%; in assay [2] it was 78.6%; in assay [3], 75.3%; in [4], 76.8%; in assay [5], 69.4%; in [7], 94.1%. Moreover, the growth is 90.5% in assay [8] and 74.1% in assay [9].
On to `O=C(O)c1ccc(Br)nc1`, for which the growth in [1] was 102%; in assay [2], 98.4%; in [3], 101%; in assay [4], 91.6%; in assay [5], 94.6%; in [6], 87.8%. Further, the growth in assay [7] was 89.6%; in [8], 100%; in [9], 105%.
For the molecule `COc1ccc2cc(C(C)C(=O)Nc3ccc(S(=O)(=O)Nc4cc(C)on4)cc3)ccc2c1` (stereo not drawn), the growth in assay [1] is 101%; in [2], 106%; in [3], 108%; in assay [4], 88.5%; in assay [5], 102%; in assay [6], 89.7%. Further, the growth is 86.2% in assay [7], 102% in assay [8] and 115% in [9].
As for `CCCCCCNc1nc(N2CCOCC2)c2[nH]c(NCCCCCC)nc2n1`, the growth in assay [1] was -94.5% (active); in assay [2], -82.9% (active); in assay [3], -46.7% (active); in assay [4] it was -95.9% (active); in [5], -77.7% (active); in assay [6], -79.8% (active). The growth in [7] was -90.1% (active); in assay [8], -100% (active); in assay [9], -64.8% (active).
As for `Cc1ccc(NCc2cn(-c3ccc(C(=O)O)cc3)nc2-c2ccc(C(=O)O)cc2)cc1`, the growth in [1] is 92.2%; in assay [2], 107%; in [3], 99.7%; in assay [4] it was 100%; in assay [5], 107%; in assay [6], 86.2%. In addition, the figures for the growth in [7], in assay [8] and in [9] were 94.9%, 103% and 104%, respectively.
For the molecule `CC1(C)NCCC[C@]2(C)[C@H]3CC=C4[C@@H]5C[C@](C)(COC(=O)c6ccccc6C(=O)O)CC[C@]5(C)CC[C@@]4(C)[C@]3(C)CC[C@@H]12`, the growth in assay [1] is 66.9%; in assay [2], 86.5%; in assay [3] it was 91%; in assay [10] it was 29.7%; in assay [5], 54.9%; in assay [6] it was 79%. The results for the growth in [7] and in assay [8] were 56.7% and 65.2%, respectively.
As for `N=C(N)c1ccc(-c2ccc(-c3cc(Cl)cc(Cl)c3)s2)cc1`, the growth in assay [1] was -77.4% (active); in assay [2], -64.7% (active); in assay [3], -84.4% (active); in assay [10] it was -81.1% (active); in assay [5], -77.1% (active); in assay [6], -41.2% (active). Moreover, the values for the growth in assay [7] and in [8] were -50.8% (active) and -73.3% (active), respectively.

The record behind these values is PubChem BioAssay (NCI).
